# Test results as given in PubChem BioAssay (Tox21).
# Several values for one entry are separate records, joined by “and”; a condition that tells them apart may be missing. Identical values can stand only once. Records with an inconclusive call do not appear. Entries that show only a call come without a potency. A structure can be active in one record and inactive in another. Activity calls are given as the source filed them. The call rests on the fitted dose curve; in most records, active means well fitted cell-killing curve with a large enough effect in the repeat runs; inconclusive means weak or mixed curves, or effect the other way; inactive means no such curve, though single readings can be large or run the other way.
# Assay: qHTS assay to identify small molecule antagonists of the vitamin D receptor (VDR) signaling pathway - cell viability counter screen (AID 743225); further: nearly all actives have a fitted effect of over 50% in size
# Conditions: VDR-bla HEK293T viability, CellTiter-Glo luminescence, 16 h; series mostly up to 61 µM
# Text: U.S. Tox21 Program National Center for Advancing Translational Sciences [NCATS] NIH Chemical Genomics Center [NCGC] U.S. Environmental Protection Agency [EPA] National Institutes of Environmental Health Sciences [NIEHS] National Toxicology Program [NTP] U.S. Food and Drug Administration [FDA] Tox21 Assay Overview: The vitamin D receptor (VDR), a member of nuclear hormone receptor superfamily, plays a critical role in calcium homeostasis and bone metabolism. It is also involved in cell differentiation and growth, and thrombogenicity. To identify the compounds that inhibit VDR signaling, the VDR-UAS-bla HEK 293T cell line (Invitrogen, Carlsbad, CA, USA) containing a beta-lactamase reporter gene under the control of an upstream activator sequence (UAS) was used to screen the Tox21 10K compound library. The cytotoxicity of the Tox21 compound library against the VDR-bla cell line was tested in parallel by measuring the cell viability using CellTiter-Glo assay (Promega, Madison, WI) in the same wells.
# Tox21 Assay Protocol Summary: VDR-bla cells were dispensed at 2,000 cells/5 uL of assay medium per well into black wall/clear-bottom 1536-well plates using a Multidrop Combi (Thermo Fisher Scientific, Waltham, MA) dispenser. After the assay plates were incubated at a 37C and 5% CO2 for 4 h, 23 nL of compounds dissolved in DMSO, positive controls or DMSO only was transferred to the assay plate by a Pintool station (Kalypsys, San Diego, CA), followed by addition of 1 uL of 1-alpha, 25-Dihydroxy Vitamin D3 (3 nM, final concentration in the wells) using a Bioraptr Flying Reagent Dispenser (FRD) workstation (Beckman Coulter, Indianapolis, IN). The plates were incubated at 37C and 5% CO2 for 16 h, and then 1 uL of LiveBLAzerTM B/G FRET substrate was added using a Bioraptr FRD. The plates were incubated at room temperature for 2 h and fluorescence intensity was measured by an Envision plate reader (PerkinElmer, Shelton, CT). For cell viability readout that measures cytotoxicity, 3 ul/well of CellTiter-Glo reagent was added into the assay plates using a Bioraptr FRD. After 30 min incubation at room temperature, the luminescence intensity in the plates was measured using a ViewLux plate reader (PerkinElmer).
# Potency means the concentration at half of the fitted maximal effect.
row,SMILES,Potency
1,CC(C)C1CCC(Cc2ccc(Cl)cc2)C1(O)Cn1cncn1 (stereo not given),48.5 µM (active)
2,O=c1[nH]c2ccccc2n1CCCN1CCC(n2c(=O)[nH]c3cc(Cl)ccc32)CC1,inactive
3,ClC(Cl)=C(Cl)Cl,inactive
4,CC(=O)O[C@H]1CC[C@@]2(C)C(=CC[C@@H]3[C@@H]2CC[C@]2(C)C(=O)CC[C@@H]32)C1,inactive
5,CCN,inactive
6,O=C(O)C1C2CCC(O2)C1C(=O)O (stereo not given),inactive
7,CC(=O)[O-].CC(=O)[O-].[Hg+2],3.09 µM (active)
8,[Cl][Sb]([Cl])[Cl],inactive
9,C[C@]12Cc3nonc3C[C@@H]1CC[C@@H]1[C@@H]2CC[C@@]2(C)[C@H]1CC[C@]2(C)O,inactive
10,CN(C)C(=S)[S-].CN(C)C(=S)[S-].[Cu+2],4.74 µM (active)
11,CC(Cc1ccc(C(C)(C)C)cc1)CN1C[C@@H](C)O[C@@H](C)C1 (stereo not given in full),inactive
12,CC(C)[C@H](C(=O)OC(C#N)c1cccc(Oc2ccccc2)c1)c1ccc(OC(F)F)cc1 (stereo not given in full),inactive
13,CCCN(CCC)CCc1c[nH]c2ccccc12,inactive
14,CN(C)[C@@H]1C(=O)C(C(N)=O)=C(O)[C@@]2(O)C(=O)C3=C(O)c4c(O)ccc(Cl)c4[C@@](C)(O)[C@H]3C[C@@H]12,inactive
15,S=C=Nc1cccc2ccccc12,inactive
16,CC1(C)CN=C(NN=C(/C=C/c2ccc(C(F)(F)F)cc2)/C=C/c2ccc(C(F)(F)F)cc2)NC1,11 µM (active)
17,CN(C)CCc1c[nH]c2ccc(O)cc12,inactive
18,CC(=O)[O-].[Tl+],inactive
19,N#CSCSC#N,50.1 µM (active) and 34.3 µM (active)
20,CCOC(=O)C1(c2ccccc2)CCN(CCC(C#N)(c2ccccc2)c2ccccc2)CC1,inactive

row,SMILES,Potency
1,ClC1=C(Cl)[C@]2(Cl)[C@H]3[C@H]([C@H]4C=C[C@H]3C4)[C@@]1(Cl)C2(Cl)Cl,inactive
2,C[C@]12CC[C@H]3[C@@H](CCC4=CC(=O)CC[C@@]43C)[C@@H]1CC[C@@H]2O,inactive
3,Cc1cc(C)cc(OP(=O)(Oc2cc(C)cc(C)c2)Oc2cc(C)cc(C)c2)c1,inactive
4,CCCN(CC)CC1COC2(CCC(C(C)(C)C)CC2)O1 (stereo not given),inactive
5,N#C/C=C/C#N,inactive
6,CCc1nn(C)c(C(=O)NCc2ccc(C(C)(C)C)cc2)c1Cl,38.9 µM (active)
7,Cc1cc(C(F)(C(F)(F)F)C(F)(F)F)ccc1NC(=O)c1cccc(I)c1C(=O)NC(C)(C)CS(C)(=O)=O,inactive
8,COc1ccc(N)cc1N,inactive
9,Nc1ccccc1C(=O)OC/C=C/c1ccccc1,49.1 µM (active)
10,COc1ccc(/C(=C/C(=O)N2CCOCC2)c2ccc(Cl)cc2)cc1OC,inactive
11,ClC1=C(Cl)C2(Cl)C3C(Cl)C(Cl)CC3C1(Cl)C2(Cl)Cl (stereo not given),54.8 µM (active) and 49 µM (active)
12,O=c1[nH]c2ccccc2n1C1CCN(CCCC(c2ccc(F)cc2)c2ccc(F)cc2)CC1,24.5 µM (active)
13,CC(=O)c1cc(C(C)(C)C)cc2c1CCC2(C)C,inactive
14,CC(C)[C@H](C(=O)O[C@H](C#N)c1cccc(Oc2ccccc2)c1)c1ccc(Cl)cc1,inactive
15,CN(C)S(=O)(=O)N(SC(F)(Cl)Cl)c1ccccc1,27.5 µM (active)
16,CCC[CH2][Sn]([CH2]CCC)([CH2]CCC)[O]C(=O)c1ccccc1,1.95 µM (active)
17,CCCCOCN(C(=O)CCl)c1c(CC)cccc1CC,inactive
18,Oc1ccc(C(c2ccc(O)cc2)(C(F)(F)F)C(F)(F)F)cc1,inactive and 38.9 µM (active)
19,C[C@@H]1CC[C@@]2(OC1)O[C@H]1[C@@H](O)[C@H]3[C@@H]4CC[C@H]5C[C@@H](O[C@@H]6O[C@H](CO)[C@H](O[C@@H]7O[C@H](CO)[C@@H](O)[C@H](O[C@@H]8OC[C@@H](O)[C@H](O)[C@H]8O)[C@H]7O[C@@H]7O[C@H](CO)[C@@H](O)[C@H](O[C@@H]8O[C@H](CO)[C@@H](O)[C@H](O)[C@H]8O)[C@H]7O)[C@H](O)[C@H]6O)[C@H](O)C[C@]5(C)[C@H]4CC[C@]3(C)[C@H]1[C@@H]2C,5.2 µM (active)
20,CC(=O)/C=C/c1ccc2c(c1)OCO2,inactive
